# “And” between values parts separate entries of the source, which are not always exact repeats. Equal entries are not always repeated. The campaign covered roughly 220,000 compounds. About 2,000 (0.91%) were called active. Not shown: some 2% with an inconclusive outcome. Cut-off read from the data, not from the text of the source: inconclusive = inhibition above about 80% without an active follow-up result; inactive = below that; test concentration not stated here. Only a sample is shown. Potency and affinity values are given separately.
# Test: M. tuberculosis H37Rv growth inhibitors, H37Rv strain (AID 1626);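 note: bacteria incubated seven days before Alamar blue readout; 0% = bacteria only wells and 100% = bacteria with antibiotic wells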
# Conditions: stronger effect = higher value, concentration not given here
row,Structure (SMILES),inhibition
1,CC1(C)CC(=O)C(C=Nc2ccc(N)cc2)=C(O)C1,0.045% (inactive)
2,CC1(C)CC(=O)C(C=Nc2ccc(O)cc2)=C(O)C1,1.61% (inactive)
3,O=C(O)c1c2c(nc3ccc(Cl)cc13)CCC2,-3.42% (inactive)
4,COCCNC(=O)CSc1c2c(nc3ccc(Cl)cc13)CCCC2,0.54% (inactive)
5,Oc1ccc(-n2cnnn2)cc1,-8.59% (inactive)
6,Cc1cc(NCCN2CCOCC2)n2ncc(-c3ccccc3)c2n1,8.29% (inactive)
7,Cc1cc(-c2ccccc2)n2ncc(-c3ccccc3)c2n1,7.91% (inactive)
8,Cc1cc(N)n2ncc(-c3ccccc3)c2n1,8.61% (inactive)
9,CCc1nccn1-c1cc(C(C)(C)C)nc2c(-c3ccc(Cl)cc3)cnn12,3.22% (inactive)
10,CC(=O)Nc1ccc(Nc2cc(C)nc3c(-c4ccccc4)cnn23)cc1,72.8% (inactive)
11,Cc1nccn1-c1cc(C(C)(C)C)nc2c(-c3ccccc3)cnn12,2.7% (inactive)
12,O=C(COc1ccccc1)N1c2ccccc2Sc2ccccc21,-4.38% (inactive)
13,O=C(O)c1ccccc1SCC(=O)N1CCOCC1,7.09% (inactive)
14,CCOc1cccc2sc(Cl)nc12,-8.06% (inactive)
15,C=CCN=C(SCC(=O)c1ccc(Cl)cc1)c1c(O)n(C)c(=O)n(C)c1=O,1.31% (inactive)
16,CSC(=Nc1ccccc1)c1c(O)n(C)c(=O)n(C)c1=O,-1.82% (inactive)
17,CN=C(SCc1ccccc1)c1c(O)n(C)c(=O)n(C)c1=O,-0.87% (inactive)
18,CN=C(SCc1cc2c(cc1Cl)OCO2)c1c(O)n(C)c(=O)n(C)c1=O,-0.46% (inactive)
19,CCNC(=O)CC1S/C(=N/N=C(\C)c2ccccc2)NC1=O (stereo not given),2.78% (inactive)
20,O=C(CNC(=O)c1cccs1)c1ccc(F)cc1,4.53% (inactive)
21,CCN(CC)S(=O)(=O)c1ccc(C(=O)OCC(=O)Nc2sc3c(c2C#N)CCCCC3)cc1,6.83% (inactive)
22,COc1ccc(-c2cc(-c3ccccc3)[n+](C)c(-c3ccccc3)c2)cc1,2.49% (inactive)
23,COc1ccc(-c2ccc(OC)cc2)cc1,-6.18% (inactive)
24,CC(=O)Nc1cccc(C(=O)/C=C/c2ccc(/C=C/C(=O)c3cccc(NC(C)=O)c3)cc2)c1,2.15% (inactive)
25,CC(=O)Nc1cccc(C(=O)/C=C/c2ccc[nH]2)c1,-13.8% (inactive)

row,Structure (SMILES),inhibition
1,CCC(=O)Nc1cccc(C(=O)c2ccccc2)c1,25.8% (inactive)
2,CC(=O)Nc1cccc(C(=O)/C=C/c2ccc(F)cc2)c1,16.5% (inactive)
3,CCC(=O)Nc1cccc(C(=O)/C=C/c2cccs2)c1,31.2% (inactive)
4,CC(=O)Nc1cccc(C(=O)/C=C/c2ccc(N(C)C)cc2)c1,8.2% (inactive)
5,CC(C)CN1C(=O)C(NC(=O)C2CC2)(C(F)(F)F)C2=C1CC(C)(C)CC2=O (stereo not given),-4.55% (inactive)
6,COc1ccc(-n2c(SCC(=O)N/N=C/c3ccccc3OCC(=O)O)nc3ccccc3c2=O)cc1,-3.87% (inactive)
7,COc1ccc(-c2cc(C(=O)OCC(=O)N(C)C)c3ccccc3n2)cc1,-8.2% (inactive)
8,N#CCCN/N=C(\Cc1nc2ccccc2[nH]1)c1ccccc1,-0.45% (inactive)
9,COc1cc(C(C)=O)ccc1COc1ccc(C(=O)OCC(=O)NC2CCS(=O)(=O)C2)cc1OC (stereo not given),1.52% (inactive)
10,O=C(O)CCn1cc(/C=C\C(=O)c2ccc(Cl)cc2)c(-c2cccc(Br)c2)n1,-1.2% (inactive)
11,CCN(CC)CCCNc1cc(C)nc2cc(-c3cccs3)nn12,-2.4% (inactive)
12,CC(Oc1ccc(Cl)cc1Cl)c1nc(-c2ccc(NC(=O)c3ccccn3)cc2)no1 (stereo not given),-3.67% (inactive)
13,CC(Oc1ccc(Cl)cc1Cl)c1nc(-c2ccc(NC(=O)c3cccnc3)cc2)no1 (stereo not given),76.2% (inactive)
14,CCCOc1ccc(-c2nc(OC)c3ccccc3n2)cc1,77% (inactive)
15,Nc1ccc(/C=C/C(=O)c2ccco2)cc1,78.3% (inactive)
16,O=C(/C=C/c1ccc(Br)cc1)c1ccc(NC(=O)c2ccco2)cc1,10.8% (inactive)
17,S=c1[nH]c2ccccc2[nH]1,-2.67% (inactive)
18,S=c1[nH]c2cc3ccccc3cc2[nH]1,73.9% (inactive) and 72.9% (inactive)
19,O=C(Cc1ccc(S(=O)(=O)N2CCCC2)s1)Nc1nc2c(s1)CCCC2,1.89% (inactive)
20,Cc1ccccc1COc1ccc(/C=C(\C#N)C(N)=O)cc1,6.69% (inactive)
21,CCOc1ccc(OCCN(C)Cc2ccccc2)cc1,4.01% (inactive)
22,COc1cc(-c2nc3ccc4ccccc4c3c3c2CCC3)cc(OC)c1OC,-4.59% (inactive)
23,Oc1ccc(-c2nc3ccc4ccccc4c3c3c2CCC3)cc1O,1.26% (inactive)
24,Cc1cc(-c2cccc([N+](=O)[O-])c2)nc2ccc3ccccc3c12,-9.17% (inactive)
25,COc1cc(-c2nc3ccc4ccccc4c3c3c2CCC3)ccc1O,20.8% (inactive)

row,Structure (SMILES),inhibition
1,Cc1ccc(/C=C/C(=O)NCc2ccncc2)cc1,7.66% (inactive)
2,Cn1c(N)c(C(=O)COC(=O)C2CCCC2)c(=O)n(C)c1=O,-2.87% (inactive)
3,Cc1ccc(S(=O)(=O)N(C)C)cc1NC(=S)NNC(=O)C(N)=O,1.54% (inactive)
4,CCCCCCC(=O)N(O)C1CC(=O)N(c2ccc(Cl)cc2)C1=O (stereo not given),7.87% (inactive)
5,CCOCCOC(=O)c1cccc(NC(=O)OCC)c1,-3.13% (inactive)
6,C=CCn1c(O)c(N=NC(=O)CNC(=O)/C=C/c2ccco2)c2ccccc21,-15.1% (inactive)
7,Cc1nc2ccccc2n1/N=C/c1cccnc1,-6.36% (inactive)
8,OCc1nc2ccccc2n1/N=C/c1cccs1,1.55% (inactive)
9,O=[N+]([O-])c1ccc(O)c(/C=N/n2c(CO)nc3ccccc32)c1,-3.46% (inactive)
10,Cc1cc2ncn(/N=C/c3cc(Br)ccc3O)c2cc1C,-5.04% (inactive)
11,Cc1ccc(/C=N/n2c(C)nc3ccccc3c2=O)s1,-1.18% (inactive)
12,Cc1cc2ncn(/N=C/c3cccnc3)c2cc1C,7.38% (inactive)
13,OCCN(CCO)CC(O)COc1ccc(C23CC4CC(CC(C4)C2)C3)cc1 (stereo not given),24.6% (inactive)
14,CCC1CCCCN1CCCNC(=O)Cn1nc(-c2ccc(C)cc2)ccc1=O (stereo not given),-8.72% (inactive)
15,O=C(CSc1nnc(-c2ccco2)n1Cc1ccco1)Nc1ccccc1,-2.58% (inactive)
16,Cc1cccc(NP(=O)(Oc2ccccc2F)Oc2ccccc2F)c1C,1.18% (inactive)
17,O=C(NCc1ccccc1)c1ccccc1-c1nc2ccccc2[nH]1,4.78% (inactive)
18,CCOC(=O)Cc1c(C)nc2c(-c3ccc(Cl)cc3)c(C)[nH]n2c1=O,78.8% (inactive)
19,Cc1ccc(-c2csc(NC(=O)CSc3nc(C)cc(=O)[nH]3)n2)cc1,1.91% (inactive)
20,OC(c1cc(C(F)(F)F)nc2c(Cl)cc(Cl)cc12)C1CCCCN1 (stereo not given),49.4% (inactive)
21,Clc1ccc(-c2cc(-c3nnc4n3CCCCC4)c3ccccc3n2)cc1,71.9% (inactive)
22,CCN(CC)S(=O)(=O)c1ccc(N2CCCC2)c(NC(=O)CC(C)(C)C)c1,-7.98% (inactive)
23,O=C(Nc1cc(Sc2ccccn2)cc([N+](=O)[O-])c1)c1ccc(Cl)cc1,7.55% (inactive)
24,COC(=O)c1cc(OC)c(OC)cc1NC(=S)Nc1cc(Cl)ccc1OC,-12% (inactive)
25,Nc1ccc(Nc2nc(-c3cc4ccccc4oc3=O)cs2)cc1,-8.26% (inactive)

row,Structure (SMILES),inhibition
1,O=C(Nc1nc(-c2cc3ccccc3oc2=O)cs1)c1ccco1,-2.76% (inactive)
2,CC1=C(C(=O)Nc2ccccc2)C2(CCCCC2)C(C#N)=C(S)N1,-2.79% (inactive)
3,Cc1ccc(S(=O)(=O)N(C)C)cc1NC(=O)COC(=O)CCC(=O)c1cccs1,0.54% (inactive)
4,COc1ccc2c(c1)c(C(=O)CN1CCN(C(=O)c3ccco3)CC1)c(C)n2C,3.66% (inactive)
5,COc1ccc(C(CC(=O)c2ccc(C)cc2)Nc2ccc([N+](=O)[O-])cc2)cc1 (stereo not given),13.5% (inactive)
6,Cc1ccc(NCC(=O)c2ccc([N+](=O)[O-])cc2)cc1,6.43% (inactive)
7,CC1(C)CC(=O)c2sc(N3CCCCC3)nc2C1,1.75% (inactive)
8,Fc1ccc(-c2nnn3c2nc(NCc2ccccc2)c2ccccc23)cc1,-3.18% (inactive)
9,COc1ccc(COC(=O)Nc2cc3c(C(F)(F)F)nn(C)c3s2)cc1,0.73% (inactive)
10,Cn1nc(C(F)(F)F)c2cc(NC(=O)OCc3ccc(F)cc3)sc21,-0.24% (inactive)
11,COc1ccc(CNC(=O)COC(=O)/C=C/c2ccc(Cl)cc2)cc1,2.04% (inactive)
12,COc1ccc(-c2nc(N)n(C(=O)c3ccccc3)n2)cc1,6.59% (inactive)
13,O=C(NC1CCCCCC1)c1ccc(=O)n(Cc2ccccc2)n1,-0.36% (inactive)
14,COC(=O)c1ccc2c(c1O)C(=O)c1ccccc1C2=O,1.91% (inactive)
15,CC(C)COC(=O)c1ccccc1C(=O)OCC(C)C,-10% (inactive)
16,CCOC(=O)c1c(C)oc2c1c(CN1CCN(CCO)CC1)c(O)c1ccccc12,3.65% (inactive)
17,O=C(CN1CC=C(c2ccccc2)CC1)NC(=O)NCc1ccco1,-3.79% (inactive)
18,CCOc1ccc(CN2CCN(C(=O)c3ccccc3)CC2)cc1,0.42% (inactive)
19,COc1ccc(-c2cc3ccccc3n2CC(O)CN2CCCCC2)cc1 (stereo not given),3% (inactive)
20,OC(CN1CCN(c2ccccc2)CC1)Cn1c2ccccc2c2ccccc21 (stereo not given),11.9% (inactive)
21,COc1ccc(-c2cc3ccccc3n2CC(O)CN2CCN(CCO)CC2)cc1 (stereo not given),4.8% (inactive)
22,Cc1ccc(OCC(O)CN2CCN(CC(O)COc3ccc(C)cc3)CC2)cc1 (stereo not given),2.23% (inactive)
23,OC(COc1ccccc1)Cn1c2ccccc2c2ccccc21 (stereo not given),41.6% (inactive)
24,O=C(c1ccco1)N1CCN(CC(O)Cn2c3ccccc3c3ccccc32)CC1 (stereo not given),1.44% (inactive)
25,Cc1ccc(OCC(O)Cn2c3ccccc3c3ccccc32)cc1 (stereo not given),72.7% (inactive)
